From PubChem BioAssay (NCATS)
Inconclusive results are not listed. Calls of active or inactive are those of the source. Unless noted, calls follow the shape of the dose curve; as a rule, active = well fitted curve in the direction sought with a large enough effect; inconclusive = small, poorly fitted or top-dose-only effect, or another doubt; inactive = no such curve, though single readings can be large; an effect the other way counts as inactive or inconclusive.

Key:
CAOV3 = assay: Primary qHTS to identify gynecologic anti-cancer compounds using libraries of approved drugs and bioactive compounds (AID 1345084); details: Gynecologic cancer cell panel viability, ATPlite luminescence, 48 h; series mostly up to 57.5 µM; also: nearly all actives have a fitted effect of over 55% in size; also: potency is read from the fitted curve at half-maximal effect
Summary of the method: (§1)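 Cells, 1,000 per well, were allowed to settle for 16 h at 37 C before compound addition. Five concentrations were tested for 48 h, and viability was read by ATPlite luminescence after 15 min at room temperature.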

CASKI = assay: as above; details: Gynecologic cancer cell panel viability, ATPlite luminescence, 48 h; series mostly up to 57.5 µM
Summary of the method: as §1

Es-2 = assay: as above; details: Gynecologic cancer cell panel viability, ATPlite luminescence, 48 h; series mostly up to 57.5 µM
Summary of the method: as §1

HeLa = assay: as above; details: Gynecologic cancer cell panel viability, ATPlite luminescence, 48 h; series mostly up to 57.5 µM
Summary of the method: as §1

Hek293T = assay: as above; details: Gynecologic cancer cell panel viability, ATPlite luminescence, 48 h, control line for the selectivity index; series mostly up to 57.5 µM
Summary of the method: as §1

JEG-3 = assay: as above; details: Gynecologic cancer cell panel viability, ATPlite luminescence, 48 h; series mostly up to 57.5 µM
Summary of the method: as §1

OV90 = assay: as above; details: Gynecologic cancer cell panel viability, ATPlite luminescence, 48 h; series mostly up to 57.5 µM
Summary of the method: as §1

PA-1 = assay: as above; details: Gynecologic cancer cell panel viability, ATPlite luminescence, 48 h; series mostly up to 57.5 µM
Summary of the method: as §1

SKOV3 = assay: as above; details: Gynecologic cancer cell panel viability, ATPlite luminescence, 48 h; series mostly up to 57.5 µM
Summary of the method: as §1

Tov112D = assay: as above; details: Gynecologic cancer cell panel viability, ATPlite luminescence, 48 h; series mostly up to 57.5 µM
Summary of the method: as §1

[1] = Drug repurposing screens with cells derived from glioblastoma tumor samples (AID 1345199); details: GBM patient neurospheres viability, ATP luminescence, 48 h; also: nearly all actives have a fitted effect of over 40% in size; also: potency is read from the fitted curve at half-maximal effect; as to activity, negative = cell killing: % is scaled to controls: 0 for no effect and ±100 for the full control effect
Summary of the method: (§2)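 Primary testing used CD133+ neurospheres from four GBM patients, seven concentrations, 48 h exposure and ATP-based viability; confirmation added three slower-growing patient lines.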

astro = assay: as above; details: viability, ATP luminescence, 48 h; series mostly up to 45.9 µM
Summary of the method: as §2

Tov-21-G = assay: Primary qHTS to identify gynecologic anti-cancer compounds using libraries of approved drugs and bioactive compounds (AID 1345084); details: Gynecologic cancer cell panel viability, ATPlite luminescence, 48 h; series mostly up to 57.5 µM; also: nearly all actives have a fitted effect of over 55% in size; also: potency is read from the fitted curve at half-maximal effect
Summary of the method: as §1

[2] = target: Nuclear receptor subfamily 1 group I member 2 (Rattus norvegicus) (UniProt Q9R1A7); assay: qHTS assay for small molecule activators of the rat pregnane X receptor (rPXR) signaling pathway (AID 651751; call rule not given here; also: 0% is about no effect); details: rPXR reporter cells, luciferase (One-Glo), 24 h
[3] = qHTS assay for small molecule activators of the human pregnane X receptor (PXR) signaling pathway (AID 720659; call rule not given here; also: 0% is about no effect); details: DPX-2 HepG2 CYP3A4-luciferase, 24 h; series mostly up to 92.3 µM
[4] = at 45.9 µM (top of the series), tumour line B
[5] = at 45.9 µM (top of the series), tumour line D
[6] = at 46.1 µM (top of the series), tumour line C
[7] = at 46 µM (top of the series), tumour line A

Sequence of Nuclear receptor subfamily 1 group I member 2 (Rattus norvegicus) (Q9R1A7 whole entry, looked up): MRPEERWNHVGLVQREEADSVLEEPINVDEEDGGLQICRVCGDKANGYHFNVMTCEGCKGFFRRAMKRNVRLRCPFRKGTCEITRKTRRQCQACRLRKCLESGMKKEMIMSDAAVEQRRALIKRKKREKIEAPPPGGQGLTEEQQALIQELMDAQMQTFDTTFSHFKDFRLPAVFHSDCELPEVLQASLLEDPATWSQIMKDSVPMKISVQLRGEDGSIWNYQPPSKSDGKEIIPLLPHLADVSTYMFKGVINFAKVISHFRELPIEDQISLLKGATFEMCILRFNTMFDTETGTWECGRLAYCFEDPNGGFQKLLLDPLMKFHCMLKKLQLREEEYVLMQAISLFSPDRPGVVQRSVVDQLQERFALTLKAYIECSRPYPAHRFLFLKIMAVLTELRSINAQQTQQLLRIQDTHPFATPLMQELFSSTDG

CC(=O)NC[C@H]1CN(c2ccc(N3CCOCC3)c(F)c2)C(=O)O1
inactive: Potency (CAOV3) | Potency (CASKI) | Potency (Es-2) | Potency (HeLa) | Potency (Hek293T) | Potency (JEG-3) | Potency (OV90) | Potency (PA-1) | Potency (SKOV3) | Potency (Tov112D) | activity, negative = cell killing [1, 4] -14.6% | activity, negative = cell killing [1, 5] -26.2% | activity, negative = cell killing [1, 6] 15.8% | Potency (astro)

Nc1cccc2c1CN(C1CCC(=O)NC1=O)C2=O (stereo unspecified)
inactive: Potency (CAOV3) | Potency (CASKI) | Potency (Es-2) | Potency (HeLa) | Potency (Hek293T) | Potency (JEG-3) | Potency (OV90) | Potency (PA-1) | Potency (SKOV3) | Potency (Tov-21-G) | Potency (Tov112D) | activity, negative = cell killing [1, 4] -18.6% | activity, negative = cell killing [1, 5] -1.35% | activity, negative = cell killing [1, 7] -28.8% | activity, negative = cell killing [1, 6] -29.8% | Potency (astro)

CC(C)c1ccc2oc3nc(N)c(C(=O)O)cc3c(=O)c2c1
active: Potency (CAOV3) 6.31 µM | Potency (CASKI) 4.47 µM | Potency (Es-2) 7.08 µM | Potency (HeLa) 7.94 µM | Potency (Hek293T) 7.08 µM | Potency (JEG-3) 7.94 µM | Potency (OV90) 6.31 µM | Potency (PA-1) 5.62 µM | Potency (SKOV3) 7.08 µM | Potency (Tov-21-G) 5.01 µM | Potency (Tov112D) 7.94 µM | Potency (astro) 1.78 µM

O=C(O)c1cn(-c2ccc(F)cc2)c2cc(N3CCNCC3)c(F)cc2c1=O
inactive: Potency (CAOV3) | Potency (CASKI) | Potency (Es-2) | Potency (HeLa) | Potency (Hek293T) | Potency (JEG-3) | Potency (OV90) | Potency (PA-1) | Potency (SKOV3) | Potency (Tov-21-G) | Potency (Tov112D) | activity, negative = cell killing [1, 4] -14.1% | activity, negative = cell killing [1, 5] -2.04% | activity, negative = cell killing [1, 6] 0.795% | Potency (astro)

CC(C)c1nc(CN(C)C(=O)N[C@H](C(=O)N[C@@H](Cc2ccccc2)C[C@H](O)[C@H](Cc2ccccc2)NC(=O)OCc2cncs2)C(C)C)cs1
inactive: Potency (CAOV3) | Potency (CASKI) | Potency (Es-2) | Potency (HeLa) | Potency (Hek293T) | Potency (JEG-3) | Potency (OV90) | Potency (PA-1) | Potency (SKOV3) | Potency (Tov-21-G) | Potency (Tov112D) | Potency (astro)

Nc1ccc(S(N)(=O)=O)cc1
inactive: Potency (CAOV3) | Potency (CASKI) | Potency (Es-2) | Potency (HeLa) | Potency (Hek293T) | Potency (JEG-3) | Potency (OV90) | Potency (PA-1) | Potency (Tov-21-G) | Potency (Tov112D) | activity, negative = cell killing [1, 4] -13.5% | activity, negative = cell killing [1, 5] -7.18% | activity, negative = cell killing [1, 7] -12.5% | activity, negative = cell killing [1, 6] 10.5% | Potency (astro) | max response [2] 5.05% | outcome [3]

CCC[C@@H]1C[C@@H](C(=O)N[C@@H]([C@H]2O[C@H](SC)[C@H](O)[C@@H](O)[C@H]2O)[C@@H](C)O)N(C)C1
inactive: Potency (CAOV3) | Potency (CASKI) | Potency (Es-2) | Potency (HeLa) | Potency (Hek293T) | Potency (JEG-3) | Potency (OV90) | Potency (PA-1) | Potency (Tov-21-G) | Potency (Tov112D) | activity, negative = cell killing [1, 4] -4.01% | activity, negative = cell killing [1, 5] 5.06% | activity, negative = cell killing [1, 7] -2.05% | activity, negative = cell killing [1, 6] 3.06% | Potency (astro)

O=C(O)c1cc(=O)c2c(OCC(O)COc3cccc4oc(C(=O)O)cc(=O)c34)cccc2o1
inactive: Potency (CAOV3) | Potency (CASKI) | Potency (Es-2) | Potency (HeLa) | Potency (Hek293T) | Potency (OV90) | Potency (PA-1) | Potency (SKOV3) | Potency (Tov-21-G) | Potency (Tov112D) | activity, negative = cell killing [1, 4] -3.77% | activity, negative = cell killing [1, 5] -23.3% | activity, negative = cell killing [1, 7] -3.33% | activity, negative = cell killing [1, 6] 5.01% | Potency (astro)

O=C(NCC1CCCCN1)c1cc(OCC(F)(F)F)ccc1OCC(F)(F)F (stereo unspecified)
inactive: Potency (CAOV3) | Potency (CASKI) | Potency (Es-2) | Potency (HeLa) | Potency (Hek293T) | Potency (JEG-3) | Potency (OV90) | Potency (PA-1) | Potency (Tov-21-G) | Potency (Tov112D) | activity, negative = cell killing [1, 7] 20.5% | activity, negative = cell killing [1, 6] -6.86%

O=C(c1ccccc1)c1ccc2n1CCC2C(=O)O (stereo unspecified)
inactive: Potency (CAOV3) | Potency (CASKI) | Potency (Es-2) | Potency (HeLa) | Potency (Hek293T) | Potency (JEG-3) | Potency (OV90) | Potency (PA-1) | Potency (Tov-21-G) | Potency (Tov112D) | Potency (astro)

Cc1cc(=O)oc2cc(O)ccc12
inactive: Potency (CAOV3) | Potency (CASKI) | Potency (Es-2) | Potency (HeLa) | Potency (Hek293T) | Potency (JEG-3) | Potency (OV90) | Potency (PA-1) | Potency (Tov-21-G) | Potency (Tov112D) | activity, negative = cell killing ([1]; at 20 µM (top of the series), tumour line C) -8.91% | activity, negative = cell killing ([1]; at 21.2 µM (top of the series), tumour line B) -9.65% | activity, negative = cell killing ([1]; at 21.2 µM (top of the series), tumour line D) -8.02% | Potency (astro)

N=C(N)c1ccc2cc(OC(=O)c3ccc(N=C(N)N)cc3)ccc2c1
inactive: Potency (CAOV3) | Potency (CASKI) | Potency (Es-2) | Potency (HeLa) | Potency (Hek293T) | Potency (JEG-3) | Potency (OV90) | Potency (PA-1) | Potency (Tov-21-G) | Potency (Tov112D) | activity, negative = cell killing [1, 4] -0.17% | activity, negative = cell killing [1, 5] -17% | activity, negative = cell killing [1, 6] 10% | Potency (astro)

Cc1cc(C2CCCCC2)n(O)c(=O)c1
inactive: Potency (CASKI) | Potency (HeLa)
active: Potency (CAOV3) 15.8 µM | Potency (Es-2) 14.1 µM | Potency (Hek293T) 7.08 µM | Potency (PA-1) 2 µM | Potency (SKOV3) 10 µM | Potency (Tov112D) 7.08 µM

O=C(O)CCNC(=O)c1ccc(N=Nc2ccc(O)c(C(=O)O)c2)cc1
inactive: Potency (CAOV3) | Potency (CASKI) | Potency (Es-2) | Potency (HeLa) | Potency (Hek293T) | Potency (JEG-3) | Potency (OV90) | Potency (PA-1) | Potency (Tov-21-G) | Potency (Tov112D) | Potency (astro)

Cc1ccc(C(=O)c2cc(O)c(O)c([N+](=O)[O-])c2)cc1
inactive: Potency (CAOV3) | Potency (CASKI) | Potency (Es-2) | Potency (Hek293T) | Potency (JEG-3) | Potency (OV90) | Potency (SKOV3) | Potency (Tov-21-G) | Potency (Tov112D) | activity, negative = cell killing [1, 4] -17.5%
